The values below come from PubChem BioAssay (NCATS).

Molecules are shown by their SMILES. Records with an inconclusive call do not appear. Calls of active or inactive are those of the source. Unless noted, calls follow the shape of the full dose curve.

The nature of experiment [1]: Primary qHTS to identify inhibitors of SARS-CoV-2 cell entry (AID 1645846). Also: nearly all actives have a fitted effect of over 45% in size. Also: potency is read from the fitted curve at half-maximal effect. The settings on record: SARS-CoV-2 pseudovirus cell entry assay, luminescence; activity change, negative = inhibition: at 57.1 µM (top of the series) unless noted. In outline:
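Data are normalized to wells receiving SARS-CoV-2-S pseudoparticles and those given bald particles. Entry signal was luciferase luminescence in stable hACE2 Expi293F cells, 48 hr post-infection, after 1 hr compound pretreatment.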
A general note: Quantitative high-throughput screening tests each substance at several concentrations.

A short description of experiment [2]: Cytotoxicity counterscreen for inhibitors of SARS-CoV-2 cell entry (AID 1645845). Also: nearly all actives have a fitted effect of over 50% in size. The settings on record: outcome: dose series up to 57.1 µM unless noted. The method in brief:
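Expi293F/hACE2 cells seeded overnight; cpd pin-transferred in DMSO, 1 h preincubation, + media, 48 h 37 C 5% CO2; ATPLite 1step luminescence; normalized to cells and no cells.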
In general terms: A counterscreen serves to expose hits that act by an unwanted route or on another target.

Experiment [3] is described as follows: VSVG counterscreen qHTS to identify inhibitors of SARS-CoV-2 cell entry (AID 1645847). Also: potency is read from the fitted curve at half-maximal effect; nearly all actives have a fitted effect of over 65% in size. The method in brief:
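Counterscreen using VSV-G (not spike) pseudotyped MLV particles on ACE2-expressing Expi293F cells after 1 h compound preincubation; infection ran 48 h at 37 °C. Data normalized to VSV-G PP and bald-PP wells.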

A short description of experiment [4]: KB-8-5-11 P-gp reporter qHTS against the NCATS DSHEA and TCM libraries (AID 1919977; active = well fitted curve in the direction sought with a large enough effect; an effect the other way counts as inactive or inconclusive; also: 0% is about no effect). In outline:
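Cells were seeded, allowed ~4 h to attach, dosed by pin tool (substance titrations), incubated ~72 h at 37C, then lysed with CellTiter-Glo for 30 min at room temperature before luminescence reading.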

Experiment [5] deals with Alpha-galactosidase (Coffea arabica) (UniProt Q42656). Kind of experiment: Counterscreen for Glucocerebrosidase Inhibitors: qHTS Assay for Coffee Bean alpha-Galactosidase at pH 4.5 (AID 957; active = well fitted curve in the direction sought with a large enough effect; an effect the other way counts as inactive or inconclusive;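 also: plate controls were enzyme alone for no effect and no enzyme for full effect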). The method in brief:
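Coffee bean alpha-galactosidase 2 nM, substrate 4-MU-alpha-Gal 80 uM, pH 4.5 citrate/Tween-20, 20 min RT. Cpd titration 0.7 nM–77 uM. Stop pH 10, fluorescence 365/440 nm; Hill-equation AC50.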

The target is the same in experiment [6]. The experiment can be described thus: Counterscreen for Glucocerebrosidase Inhibitors: qHTS Assay for Coffee Bean alpha-Galactosidase at pH 5.9 (AID 998; active = well fitted curve in the direction sought with a large enough effect; an effect the other way counts as inactive or inconclusive;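 also: plate controls were uninhibited enzyme for no effect and no-enzyme basal signal for full effect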). In outline:
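Green coffee bean enzyme (2 nM final) was incubated with compounds (0.7 nM–77 uM) and 4-methylumbelliferyl alpha-D-galactopyranoside (80 uM) in citrate buffer pH 5.9, 20 min at room temperature. High-pH stop; fluorescence 365/440 nm; AC50 from Hill fits.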

Experiment [7] is described as follows: Validation screen for inhibitors of Lassa infection (AID 463096). Also: % is scaled to controls: 0 for no effect and ±100 for the full control effect.
Experiment [8] concerns the target Bile acid receptor (Homo sapiens) (UniProt Q96RI1). Kind of experiment: qHTS assay for small molecule agonists of farnesoid X receptor signaling (AID 588527).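 Also: 0% = vehicle basal and 100% = reference agonist.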 The settings on record: HEK293T FXR-UAS-bla, beta-lactamase ratio, 16 h; stronger effect = higher value. In outline: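 Agonist-mode beta-lactamase reporter in GeneBLAzer FXR-UAS-bla HEK293T cells, titration up to 92 uM, 16 h exposure at 37 C, CCF4 fluorescence. Response scaled to DMSO (0%) and 100 uM chenodeoxycholic acid (100%), then Hill-fitted for EC50 and efficacy.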

Experiment [9] concerns the target Glutathione peroxidase 1 (Homo sapiens) (UniProt P07203). Kind of experiment: Primary qHTS Assay for Inhibitors of Recombinant Selenoprotein Glutathione Peroxidase 1 (GPX1) (AID 1845191; active = well fitted curve in the direction sought with a large enough effect; an effect the other way counts as inactive or inconclusive; also: nearly all actives have a fitted effect of over 65% in size). In outline: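 Recombinant GPX1 (10 nM final) was preincubated with compound for 30 min at room temperature, then reacted with 1 mM GSH, 0.5 mM CHP, 0.5 mM NADPH and 100 nM glutathione reductase; NADPH fluorescence (340/450 nm) was read at 0 and 15 min.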

The nature of experiment [10]: qHTS drug screen for cell cycle checkpoint inhibitors in PARPi-resistant BRCA-mutant ovarian cancer cell lines. (AID 1963452). The conditions noted are these: PEO1/OlaR viability, CellTiter-Glo luminescence, 96 h, stronger effect = lower value. The method in brief:
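PEO1, PEO4 and PEO1/OlaR ovarian cancer cells, 600 per well, exposed 96 h at 37C to a dilution series. Viability read by CellTiter-Glo luminescence, normalized to DMSO and empty wells; activity summarized as Z-AUC.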

For experiment [11], the target named is Nuclear receptor subfamily 1 group I member 3 (Homo sapiens) (UniProt Q14994). Kind of experiment: Primary qHTS for antagonist of constitutive androstane receptor (CAR) against the NCATS DSHEA and TCM libraries (AID 1794836; active = well fitted curve in the direction sought with a large enough effect; an effect the other way counts as inactive or inconclusive). In outline:
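HepG2 cells stably carrying hCAR and a CYP2B6 luciferase reporter (2,500 cells/well) attached for 5 h, then received compounds with 48 uM CITCO for 24 h at 37C. ONE-Glo luminescence read antagonism; CellTiter-Fluor (405/540 nm) gave viability.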

The target in experiment [12] is Phospholipid hydroperoxide glutathione peroxidase GPX4 (Homo sapiens) (UniProt P36969). Kind of experiment: Primary qHTS Assay for Inhibitors of Recombinant Selenoprotein Glutathione Peroxidase 4 (GPX4) (AID 1845192; active = well fitted curve in the direction sought with a large enough effect; an effect the other way counts as inactive or inconclusive; also: % is scaled to controls: 0 for no effect and ±100 for the full control effect; nearly all actives have a fitted effect of over 65% in size). In outline: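 GR-coupled readout: 100 nM GR, 1 mM GSH, 0.5 mM NADPH; NADPH fluorescence (ex 340/em 450 nm) read at t=0 and after 15 min RT. GPX4 200 nM, preincubated 30 min with compound; substrate 0.5 mM CHP.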

[13] abbreviates: measured here: PEO1 parental Z-AUC.

Nuclear receptor subfamily 1 group I member 3 (Homo sapiens), sequence (Q14994 whole entry, looked up): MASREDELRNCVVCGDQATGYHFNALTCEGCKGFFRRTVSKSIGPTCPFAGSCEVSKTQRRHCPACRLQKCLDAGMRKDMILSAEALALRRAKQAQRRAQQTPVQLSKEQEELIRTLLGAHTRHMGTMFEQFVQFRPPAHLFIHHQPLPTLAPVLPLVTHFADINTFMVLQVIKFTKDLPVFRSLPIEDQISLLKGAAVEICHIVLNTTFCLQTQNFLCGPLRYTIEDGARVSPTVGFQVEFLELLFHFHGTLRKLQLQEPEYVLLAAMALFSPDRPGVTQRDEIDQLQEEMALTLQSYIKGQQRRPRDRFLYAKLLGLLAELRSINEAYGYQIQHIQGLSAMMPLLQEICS
Alpha-galactosidase (Coffea arabica), sequence (Q42656 whole entry, looked up): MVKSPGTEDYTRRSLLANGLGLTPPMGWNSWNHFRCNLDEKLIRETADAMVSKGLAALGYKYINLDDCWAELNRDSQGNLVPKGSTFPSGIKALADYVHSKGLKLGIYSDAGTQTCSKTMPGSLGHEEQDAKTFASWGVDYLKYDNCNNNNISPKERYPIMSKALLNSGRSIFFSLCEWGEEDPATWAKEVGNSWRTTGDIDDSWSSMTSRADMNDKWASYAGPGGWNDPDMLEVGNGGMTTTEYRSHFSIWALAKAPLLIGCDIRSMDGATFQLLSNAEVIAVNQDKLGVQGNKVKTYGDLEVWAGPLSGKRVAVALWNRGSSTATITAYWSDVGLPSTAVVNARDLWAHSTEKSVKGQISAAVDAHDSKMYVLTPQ
Glutathione peroxidase 1 (Homo sapiens), sequence (P07203 whole entry, looked up): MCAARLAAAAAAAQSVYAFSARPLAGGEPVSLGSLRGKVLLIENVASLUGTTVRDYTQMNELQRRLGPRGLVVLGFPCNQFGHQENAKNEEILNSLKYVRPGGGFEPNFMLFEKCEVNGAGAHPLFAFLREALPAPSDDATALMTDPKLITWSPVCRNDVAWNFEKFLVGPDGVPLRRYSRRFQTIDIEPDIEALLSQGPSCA
Phospholipid hydroperoxide glutathione peroxidase GPX4 (Homo sapiens), sequence (P36969 whole entry, looked up): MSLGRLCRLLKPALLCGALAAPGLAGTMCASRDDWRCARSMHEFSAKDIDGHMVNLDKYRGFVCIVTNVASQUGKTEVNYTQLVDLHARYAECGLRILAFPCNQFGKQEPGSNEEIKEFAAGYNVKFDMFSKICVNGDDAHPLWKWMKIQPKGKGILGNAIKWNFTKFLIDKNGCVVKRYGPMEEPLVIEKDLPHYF
Bile acid receptor (Homo sapiens), sequence (Q96RI1 whole entry, looked up): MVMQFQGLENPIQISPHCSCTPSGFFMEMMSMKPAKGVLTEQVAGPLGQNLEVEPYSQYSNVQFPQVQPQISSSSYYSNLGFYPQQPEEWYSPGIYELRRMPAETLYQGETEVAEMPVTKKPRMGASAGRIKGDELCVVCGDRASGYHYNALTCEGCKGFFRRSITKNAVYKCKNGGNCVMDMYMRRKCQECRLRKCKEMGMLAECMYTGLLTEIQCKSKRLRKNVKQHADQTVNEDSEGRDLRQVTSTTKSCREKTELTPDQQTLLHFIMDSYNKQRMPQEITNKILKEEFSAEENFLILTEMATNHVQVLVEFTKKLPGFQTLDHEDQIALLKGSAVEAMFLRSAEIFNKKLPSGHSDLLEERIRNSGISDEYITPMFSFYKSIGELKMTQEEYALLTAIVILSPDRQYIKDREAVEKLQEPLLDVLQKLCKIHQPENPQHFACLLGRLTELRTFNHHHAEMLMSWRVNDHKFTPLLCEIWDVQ

`NS(=O)(=O)c1ccc(S(=O)(=O)Nc2cccc3c(Cl)c[nH]c23)cc1`: the activity change, negative = inhibition in experiment [1] is -3.77%.

On to `CC(C)OC(=O)[C@H](C)N[P@](=O)(OC[C@H]1O[C@@H](n2ccc(=O)[nH]c2=O)[C@](C)(F)[C@@H]1O)Oc1ccccc1`, for which the Potency entry in [2] is “inactive”. In addition, the Potency in experiment [3] was 30.4 µM (active).

Regarding `CNC(=O)c1cccc2cc(Oc3ccnc4cc(OCC5(N)CC5)c(OC)cc34)ccc12`, in experiment [1], the activity change, negative = inhibition was -98.2%.

For the molecule `CC(=O)N1CCN(c2ccc(NC(=O)Cc3cnc(-c4ccnc(F)c4)c(C)c3)nc2)CC1`, in experiment [1], the activity change, negative = inhibition was 0.388%.

For `C[C@H]1[C@H](C)CC[C@]2(C(=O)O)CC[C@]3(C)C(=CC[C@@H]4[C@@]5(C)C[C@@H](O)[C@H](O)[C@@](C)(CO)[C@@H]5CC[C@]43C)[C@H]12`, the Potency entry in experiment [2] and in experiment [4] was “inactive” throughout.

Turning to `Cc1c(CN2CCC(Nc3ncnc4sc(CC(F)(F)F)cc34)CC2)ccc2c1cc(C#N)n2Cc1cn[nH]c1`, the Potency in experiment [1] was 8.91 µM (active).

With `COc1cccc(-c2cc(F)ccc2C2Cc3nc(N)nc(C)c3C(=O)N2)n1` (stereo not given), the activity change, negative = inhibition in experiment [1] is -91.7%.

For the molecule `COc1cc([C@@H]2c3cc4c(cc3[C@@H](O[C@@H]3O[C@@H]5CO[C@@H](c6cccs6)O[C@H]5[C@H](O)[C@H]3O)[C@H]3COC(=O)[C@H]23)OCO4)cc(OC)c1O`, the activity change, negative = inhibition in experiment [1] is -96.2%.

`CN(CCOc1ccc(C[C@H](Nc2ccccc2C(=O)c2ccccc2)C(=O)O)cc1)c1ccccn1`: the result in [5] and in experiment [6] was inactive. The Potency entry in experiment [7] and in experiment [2] was “inactive” each time. Further, in experiment [8], the activation is -7.09% (inactive).

As for `Cn1c(CCCCCCC(=O)NO)nc2cc(N(CCCl)CCCl)ccc21`, the Potency entry in [2] and in experiment [9] was “inactive” each time. Also, the Z-AUC is -0.877 (inactive) in experiment [10], -0.482 in experiment [10] (setting [13]) and -0.0287 in experiment [10] (measured here: PEO4 Z-AUC).

On to `CC1=C(CO)C(=O)O[C@@H]([C@@H](C)[C@H]2CC[C@H]3[C@@H]4C[C@H]5O[C@]56[C@@H](O)C=CC(=O)[C@]6(C)[C@H]4CC[C@]23C)C1`, for which, in experiment [1], the Potency is 1.26 µM (active).

Take `CC1=C(/C=C/C(C)=C/C=C/C(C)=C/C=C/C=C(C)/C=C/C=C(C)/C=C/C2=C(C)CCCC2(C)C)C(C)(C)CCC1`: the Potency entry in [2], in experiment [11] and in [4] was “inactive” throughout. Besides, the activity change, negative = inhibition in experiment [1] is -16.6%.

In the case of `CC1(C)C(=O)N(c2ccc(C#N)c(C(F)(F)F)c2)C(=S)N1Cc1ccc(-c2cn[nH]n2)cc1`, the Potency entry in [2], in experiment [9] and in experiment [12] was “inactive” throughout. Further, the Z-AUC in experiment [10] is 0.1 (inactive); in [10] (setting [13]) it was 0.427; in experiment [10] (measured here: PEO4 Z-AUC) it was 0.68.

Regarding `O=C(NC[C@H](O)CN1CCc2ccccc2C1)c1ccnc(NC2CCC2)c1`, the activity change, negative = inhibition in experiment [1] was determined as 4.47%.

In the case of `C[C@H]1[C@H](C)CC[C@]2(C(=O)O)CC[C@]3(C)C(=CC[C@@H]4[C@@]5(C)CC[C@H](O)C(C)(C)[C@@H]5CC[C@]43C)[C@H]12`, the Potency result in experiment [2] and in experiment [11] was “inactive” throughout.

Consider `COc1ccc2c(c1)CC[C@@H]1[C@@H]2CC[C@]2(C)[C@@H](NCCCCCCN3C(=O)C=CC3=O)CC[C@@H]12`, for which the Potency result in [1] was “inactive”.

Turning to `CC[C@@H](C)Nc1cc(C(=O)NC2CC3CCC(C2)N3c2ccc(C(=O)C3CC3)cn2)c(C)cc1C(N)=O` (stereo not given in full), the Potency in experiment [1] is 1 µM (active).

For the molecule `Cc1ccc(NS(=O)(=O)c2cccc(C#N)c2)c2[nH]cc(C#N)c12`, in [1], the activity change, negative = inhibition is -10.5%.

In the case of `CN(Cc1ccc(/C=C/C(=O)NO)cc1)CC12CC3CC(CC(C3)C1)C2`, in experiment [1], the Potency is 5.01 µM (active).

In the case of `CN1CC[C@@H](NC(=O)Nc2ccc(C#N)cc2)C[C@@H]1c1nc2ccccc2[nH]1`, the Potency result in [2] was “inactive”. For the same molecule, the Potency in experiment [3] was 24.1 µM (active).
